Assay [1] relates to TRPC4 beta (transient receptor potential cation channel C4), mouse. The experiment in a line: activators of mouse TRPC4 channel, confirmation, cell-based, Fluo4 calcium, HEK293 TRPC4beta/mu-opioid, duplicates, 10 µM (AID 2426). The settings on record: Fluo4 calcium fluorescence, at 10 µM; stronger effect = higher value.
Assay [2] deals with transient receptor potential cation channel C4 beta (TRPC4), mouse. The experiment in a line: activators of mouse TRPC4 channel, confirmation, cell-based, second round, Fluo4, HEK293 TRPC4beta/mu-opioid, 1 µM (AID 2461;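 active means primary screen active and over 50% activation in each of two duplicate runs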). Particulars: Fluo4 calcium fluorescence, at 1 µM; stronger effect = higher value.
Assay [3] has as its system TRPC4 (transient receptor potential cation channel C4 beta), mouse. As to the kind of experiment: positive allosteric modulators of mouse TRPC4, confirmation, cell-based, second round, Fluo-4, HEK293 TRPC4beta/mu-opioid, 1 µM (AID 2554;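 active means primary screen hit whose fluorescence ratio, in both repeats, exceeds the weak agonist control mean by 3 SD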). The settings on record: DAMGO EC20, Fluo-4 calcium flux, at 1 µM; stronger effect = higher value.
For assay [4], the system named is TRPC4 beta (transient receptor potential cation channel C4), mouse. As to the kind of experiment: positive allosteric modulators of mouse TRPC4, confirmation, cell-based, Fluo-4, HEK293 TRPC4beta/mu-opioid (AID 2555;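 active means primary screen hit whose calcium fluorescence ratio, in both repeats, exceeds the weak agonist control mean by 3 SD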). The settings on record: DAMGO EC20, Fluo-4 calcium flux, at 10 µM; stronger effect = higher value.
Assay [5] concerns the target Short transient receptor potential channel 4 (Mus musculus) (UniProt Q9QUQ5). The experiment in a line: inhibitors of mouse TRPC4 channel, confirmation, cell-based, Fluo4, HEK293 TRPC4beta/mu-opioid (AID 2636;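 active means calcium signal cut by more than 3 SD below the full-agonist control yet still positive, in both repeats and the earlier primary screen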). The settings on record: DAMGO, Fluo4 calcium flux, at 10 µM; stronger effect = higher value.
The target is the same in assay [6]. The experiment in a line: inhibitors of mouse TRPC4 channel, confirmation, cell-based, second round, Fluo4, HEK293 TRPC4beta/mu-opioid, 1 µM (AID 2637;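 active means calcium signal ratio cut to more than 3 SD under the fully stimulated control mean yet still positive, in both repeats and the primary screen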;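 on inhibition: percent of integrated ratio relative to wells lacking test compound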). The settings on record: Fluo4 calcium flux, DAMGO, at 1 µM; stronger effect = higher value.
The target is the same in assay [7]. As to the kind of experiment: mouse TRPC4 channel activators, dose response, cell-based, HEK293 TRPC4/mu-opioid, Fluo-4 calcium (AID 434937;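 active means primary screen activator hit with a dose response curve and TRPC4 channel activation at any tested dose; inactive means no activation, no dose response, or not a primary hit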).
Assay [8] shares this target. As to the kind of experiment: TRPC4 positive allosteric modulators, dose response, cell-based, HEK293 TRPC4/mu-opioid, Fluo-4 calcium, EC20 DAMGO (AID 434941;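 active means earlier screen potentiator hit that boosts the TRPC4 ion channel at some dose, with a dose response; inactive means no potentiation, no dose response, or not a prior hit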;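 further: calcium entry triggered by an EC20 dose of DAMGO at the co-expressed mu-opioid receptor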).
Assay [9] addresses Short transient receptor potential channel 6 (Mus musculus) (UniProt Q61143). The experiment in a line: inhibition of mouse TRPC6 channel, confirmation, selectivity assay for TRPC4 inhibitor project, cell-based, HEK293, membrane potential dye, duplicate (AID 434948;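 active means active in primary screen and both duplicates, each dropping signal beyond three positive-control SD with fluorescence still positive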). The settings on record: HEK293 TRPC6, membrane potential dye fluorescence, at 10 µM; inhibition: stronger effect = higher value, stimulated with maximal-effect acetylcholine unless noted; outcome: stimulated with maximal-effect acetylcholine unless noted.

For assay [10] the target is unchanged. As to the kind of experiment: activation of mouse TRPC6 channel, confirmation, selectivity assay for TRPC4 activator project, cell-based, HEK293, membrane potential dye, duplicate (AID 434950;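 active means membrane potential signal rise above negative control mean plus 3 SD in both duplicates, also active in the earlier TRPC4 screen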). Particulars: HEK293 TRPC6, membrane potential fluorescence, at 10 µM; stronger effect = higher value.
For assay [11] the target is unchanged. The experiment in a line: TRPC6 potentiation by TRPC4 potentiator hits, confirmation, selectivity assay for TRPC4 potentiator project, HEK293 cells, membrane potential dye, duplicate (AID 434952;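 active means compound raising the membrane signal above positive-control mean plus 3 SD in both repeats, and a primary screen hit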). Particulars: HEK293 TRPC6, membrane potential dye fluorescence, at 10 µM; maximal acetylcholine added after compound unless noted.
In assay [12] the target is Short transient receptor potential channel 4 (Mus musculus) (UniProt Q9QUQ5). As to the kind of experiment: calcium flux activators in TRPC4/5HT1a cells, counter-screen for TRPC4 activator project, cell-based, second counter screen, HEK293 TRPC4/5HT1a, Fluo-4 (AID 434977;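 active means calcium signal rise above buffer-control mean plus 5 SD in both duplicates, and also a hit in the primary screen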). The settings on record: Fluo-4 calcium flux, at 10 µM; stronger effect = higher value.
Assay [13] can be described thus: calcium flux inhibitors in TRPC4/5HT1a cells, confirmation, counter-screen for TRPC4 inhibitor project, cell-based, second counter screen, HEK293 TRPC4/5HT1a, Fluo-4 (AID 434978;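 active means primary screen active whose calcium signal fell more than 3 SD beyond the full-serotonin control mean in both duplicate plates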;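 on outcome: serotonin given first at submaximal then at maximal dose after compound preincubation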). The settings on record: Fluo-4 calcium flux, at 10 µM; inhibition: stronger effect = higher value, serotonin added to trigger calcium flux unless noted; outcome: serotonin added to trigger calcium flux unless noted.

Assay [14] concerns TRPC4 (mouse), co-expressed with 5HT1a in HEK293. As to the kind of experiment: calcium flux potentiators in TRPC4/5HT1a cells, confirmation, counter-screen for TRPC4 potentiator project, cell-based, second counter screen, HEK293 TRPC4/5HT1a, Fluo-4 (AID 434979;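 active means signal rise over 3 SD above mean of control wells given weak agonist, in both repeats and first screen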). The settings on record: Fluo-4 calcium flux, at 10 µM; outcome: serotonin added at its EC20 dose unless noted; potentiation: stronger effect = higher value, serotonin added at its EC20 dose unless noted.

A short description of assay [15]: calcium flux activation in mu-opioid HEK293 cells, confirmation, counter-screen for TRPC4 activator project, cell-based, HEK293 mu-opioid receptor line (AID 449723;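 active means hit in primary screen, with calcium signal over 5 SD above buffer well mean in both duplicates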;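 further: counter screen cells carry the mu-opioid receptor alone and lack TRPC4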). Particulars: Fluo-4 calcium fluorescence, at 10 µM; stronger effect = higher value.
The nature of assay [16]: calcium flux enhancement in mu-opioid HEK293 cells, confirmation, counter-screen for TRPC4 allosteric potentiator project, cell-based, HEK293 mu-opioid receptor line (AID 449724;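 active means calcium signal rise more than 3 SD above the low-dose agonist control mean, in both duplicate plates and the primary screen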;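 further: HEK293 cells carrying mu-opioid receptor only with no TRPC4 channel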). The settings on record: Fluo-4 calcium flux, at 10 µM; compound added before EC20 DAMGO stimulus unless noted.
Assay [17] has as its target Short transient receptor potential channel 4 (Mus musculus) (UniProt Q9QUQ5). The experiment in a line: mouse TRPC4 channel inhibitors, dose response, cell-based, HEK293 TRPC4/mu-opioid, Fluo-4 calcium (AID 434942;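 active means primary screen inhibitor hit that blocks the TRPC4 channel at some tested dose, yielding a dose curve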).

For some of these results: Results with a measured potency or affinity are listed apart. Calls of active or inactive are those of the source.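 How the source made its calls, unless noted: active means fluorescence ratio normalized to control raised more than 50% in primary screen plus both repeat runs; inactive means the rest.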

Chain of Short transient receptor potential channel 6 (Mus musculus) (Q61143 whole entry, looked up): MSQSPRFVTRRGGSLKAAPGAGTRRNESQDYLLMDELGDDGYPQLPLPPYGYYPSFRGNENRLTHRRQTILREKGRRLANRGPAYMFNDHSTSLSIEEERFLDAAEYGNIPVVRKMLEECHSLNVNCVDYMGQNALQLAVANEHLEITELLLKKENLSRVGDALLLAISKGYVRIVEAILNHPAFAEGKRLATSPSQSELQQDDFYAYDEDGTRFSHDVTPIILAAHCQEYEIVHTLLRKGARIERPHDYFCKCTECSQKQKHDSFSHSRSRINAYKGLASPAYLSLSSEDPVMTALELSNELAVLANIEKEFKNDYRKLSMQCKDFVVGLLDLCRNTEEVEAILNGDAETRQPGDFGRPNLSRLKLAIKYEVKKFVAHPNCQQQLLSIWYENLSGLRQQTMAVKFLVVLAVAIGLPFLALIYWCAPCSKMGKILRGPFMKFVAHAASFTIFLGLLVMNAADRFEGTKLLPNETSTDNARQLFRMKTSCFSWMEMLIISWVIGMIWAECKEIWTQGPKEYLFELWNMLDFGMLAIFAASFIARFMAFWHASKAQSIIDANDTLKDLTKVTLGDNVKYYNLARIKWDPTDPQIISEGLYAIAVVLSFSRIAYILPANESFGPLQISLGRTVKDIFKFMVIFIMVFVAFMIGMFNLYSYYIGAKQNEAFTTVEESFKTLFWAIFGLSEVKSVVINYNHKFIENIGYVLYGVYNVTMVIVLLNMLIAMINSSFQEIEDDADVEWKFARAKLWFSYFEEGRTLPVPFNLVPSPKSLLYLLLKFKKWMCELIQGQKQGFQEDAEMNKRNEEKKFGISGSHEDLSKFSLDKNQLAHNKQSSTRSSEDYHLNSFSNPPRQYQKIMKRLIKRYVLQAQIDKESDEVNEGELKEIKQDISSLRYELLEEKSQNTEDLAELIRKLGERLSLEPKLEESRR
Chain of Short transient receptor potential channel 4 (Mus musculus) (Q9QUQ5 whole entry, looked up): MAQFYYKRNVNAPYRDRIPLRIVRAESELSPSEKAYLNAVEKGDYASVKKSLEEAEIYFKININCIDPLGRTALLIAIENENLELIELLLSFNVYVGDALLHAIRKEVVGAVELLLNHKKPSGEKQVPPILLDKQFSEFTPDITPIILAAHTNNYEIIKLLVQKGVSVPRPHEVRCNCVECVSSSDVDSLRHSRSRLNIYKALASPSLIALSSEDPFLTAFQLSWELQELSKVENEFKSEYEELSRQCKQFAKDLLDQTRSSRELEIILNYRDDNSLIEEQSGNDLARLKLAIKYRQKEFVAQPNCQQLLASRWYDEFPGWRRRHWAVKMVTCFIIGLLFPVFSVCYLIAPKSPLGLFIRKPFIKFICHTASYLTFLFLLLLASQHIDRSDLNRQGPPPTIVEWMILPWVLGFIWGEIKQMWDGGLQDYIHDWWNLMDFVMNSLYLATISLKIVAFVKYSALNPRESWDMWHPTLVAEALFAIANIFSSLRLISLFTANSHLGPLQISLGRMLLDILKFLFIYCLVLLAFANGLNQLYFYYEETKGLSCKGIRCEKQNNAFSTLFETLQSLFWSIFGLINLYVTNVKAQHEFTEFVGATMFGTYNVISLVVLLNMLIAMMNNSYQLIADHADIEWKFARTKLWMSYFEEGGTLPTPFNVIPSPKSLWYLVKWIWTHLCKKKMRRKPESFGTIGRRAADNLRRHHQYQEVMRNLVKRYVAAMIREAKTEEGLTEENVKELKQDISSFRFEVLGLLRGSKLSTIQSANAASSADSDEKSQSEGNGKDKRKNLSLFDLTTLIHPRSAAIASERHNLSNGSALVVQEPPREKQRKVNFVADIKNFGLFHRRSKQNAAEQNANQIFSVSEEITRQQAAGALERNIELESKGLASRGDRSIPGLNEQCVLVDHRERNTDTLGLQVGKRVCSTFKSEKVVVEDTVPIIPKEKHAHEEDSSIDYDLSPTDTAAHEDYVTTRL

As to `CCOc1c(Cl)cc(CNC(C)C(O)c2ccccc2)cc1OC` (stereo not drawn), the outcome in assay [1], in assay [2], in assay [3], in assay [4], in assay [6] and in assay [7] was inactive. Further, the outcome in assay [8], in assay [9], in assay [10], in assay [11], in assay [12] and in assay [13] was inactive. Further, the result in assay [14], in [15] and in assay [16] was inactive. In addition, in [5], the inhibition is 99% (active).
Turning to `CCOC(=O)C(O)(c1ccc(NC(=S)NC(=O)c2ccc(Cl)cc2Cl)c(C)c1)C(F)(F)F` (stereo not drawn), the outcome in assay [1], in assay [2], in [3], in assay [5], in [6] and in assay [7] was inactive. Moreover, the outcome in [17], in [9], in [10], in [11], in assay [12] and in [13] was inactive. In addition, the result in [15] and in assay [16] was inactive. For the same molecule, the values for the potentiation in [4] and in [14] were 31% (active) and 28.1% (active), respectively.
Regarding `O=C(CN1CCCC1)Nc1ccc(Cl)cc1C(=O)c1ccccc1`, the result in assay [1], in [2], in [3], in assay [4], in [6] and in assay [7] was inactive. The outcome in [8], in [9], in assay [10], in [11], in assay [12] and in [14] was inactive. In addition, the outcome in [15] and in assay [16] was inactive. For the same molecule, the inhibition in assay [5] is 90% (active); in assay [13], 21.8% (active).
For `O=C(c1ccc(Cl)cc1)C1CCCN(C2CCSCC2)C1` (stereo not drawn), the result in assay [1], in assay [2], in assay [3], in [4], in assay [7] and in assay [8] was inactive. The result in assay [9], in assay [10], in assay [11], in assay [12], in assay [14] and in assay [15] was inactive. Besides, the outcome in assay [16] was inactive. Besides, the inhibition in assay [5] was 86% (active); in assay [6] it was 64% (active); in assay [13], 31.4% (active).
Regarding `Cc1ccsc1C(=O)C1CCCN(Cc2ccccc2O)C1` (stereo not drawn), the outcome in assay [1], in assay [2], in [3], in assay [4], in assay [6] and in [7] was inactive. Besides, the outcome in [8], in assay [9], in assay [10], in assay [11], in assay [12] and in [14] was inactive. The outcome in assay [15] and in assay [16] was inactive. In addition, the inhibition in assay [5] was 84% (active); in [13], 44.9% (active).
`COc1ccc(O)c(CN2CCCC(C(=O)c3sccc3C)C2)c1` (stereo not drawn): the outcome in assay [1], in assay [2], in assay [3], in assay [4], in [6] and in assay [7] was inactive. In addition, the outcome in assay [8], in assay [9], in [10], in assay [11], in [12] and in assay [14] was inactive. Besides, the result in assay [15] and in assay [16] was inactive. Besides, the inhibition in assay [5] is 92% (active); in assay [13] it was 29.4% (active).
As for `COc1ccc(CN2CCCC(C(=O)c3sccc3C)C2)cc1O` (stereo not drawn), the outcome in assay [1], in [2], in [3], in assay [4], in assay [6] and in [7] was inactive. Also, the result in [8], in assay [9], in assay [10], in [11], in [12] and in assay [14] was inactive. Besides, the result in assay [15] and in assay [16] was inactive. For the same molecule, the inhibition is 90% (active) in assay [5] and 21.3% (active) in assay [13].
With `CC(=O)OC1(c2ccccc2)CCN(C2CCCCC2)CC1C` (stereo not drawn), the result in assay [1], in assay [2], in assay [3], in assay [4], in assay [6] and in [7] was inactive. For the same molecule, the outcome in assay [8], in assay [10], in [12] and in [15] was inactive. Further, the inhibition in [5] is 91% (active). The outcome in [9], in assay [11], in [13], in assay [14] and in [16] was “inactive [setting not given]” throughout.
In the case of `COc1ccc2[nH]cc(CCN(C)C)c2c1`, the outcome in [1], in assay [2], in assay [4], in assay [5], in [6] and in assay [7] was inactive. In addition, the result in assay [17], in assay [10], in assay [12] and in assay [15] was inactive. In assay [3], the potentiation was 7% (active). Moreover, the outcome in assay [9], in assay [11], in [13], in assay [14] and in [16] was “inactive [setting not given]” each time.
In the case of `CCOC(=O)C1(CCc2ccccc2)CCN(Cc2ccco2)CC1`, the result in assay [1], in [2], in assay [3], in assay [4], in assay [6] and in assay [7] was inactive. For the same molecule, the outcome in [8], in assay [9], in assay [10], in [11], in [12] and in assay [13] was inactive. For the same molecule, the outcome in [14], in assay [15] and in assay [16] was inactive. In addition, the inhibition in assay [5] was 94% (active).
As for `CCCCc1ncc(CN2CCCC(C(=O)c3ccc(SC)cc3)C2)[nH]1` (stereo not drawn), the outcome in assay [1], in assay [2], in assay [3], in assay [4], in assay [7] and in assay [8] was inactive. In addition, the call in [9], in [10], in assay [11], in assay [12], in assay [14] and in [15] was inactive. In addition, in assay [16], the result was inactive. Also, the inhibition in [5] is 90% (active); in assay [6] it was 45% (active); in [13], 41.9% (active).
On to `CCN(CC)c1ccc([N+](=O)[O-])c2cccnc12`, for which the result in [1], in [2], in assay [3], in [4], in [6] and in assay [7] was inactive. Moreover, the outcome in assay [8], in [9], in assay [10], in assay [11], in [12] and in assay [14] was inactive. Further, the result in assay [15] and in assay [16] was inactive. In addition, the inhibition was 93% (active) in assay [5] and 28% (active) in assay [13].
Regarding `N=c1n(CCO)c2ccccc2n1Cc1ccccc1`, the outcome in assay [1], in assay [2], in assay [3], in assay [4], in assay [7] and in [8] was inactive. The result in [9], in [10], in assay [11], in [12], in assay [14] and in assay [15] was inactive. Besides, in [16], the outcome was inactive. For the same molecule, the inhibition in [5] is 86% (active); in assay [6], 48% (active); in assay [13] it was 42.9% (active).
